# Source: PubChem BioAssay (Tox21)
# “And” between values parts separate entries of the source, which are not always exact repeats. Identical values can stand only once. Results filed as inconclusive are left out. A call without a number means that no potency is given here. The source made the active and inactive calls. Calls follow the shape of the dose curve; as a rule, active = well fitted cell-killing curve with a large enough effect in the repeat runs; inconclusive = weak or mixed curves, or effect the other way; inactive = no such curve, though single readings can be large or run the other way.
# Assay: qHTS assay to identify small molecule antagonists of the retinoid-related orphan receptor gamma (ROR-gamma) signaling pathway - cell viability counter screen (AID 1159520); also: nearly all actives have a fitted effect of over 50% in size
# Details: Tet-on RORgamma CHO cells viability, ATP luminescence, 16 h; series mostly up to 92.4 µM
# Method in brief: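 Tet-on ROR gamma CHO cells were given compounds for 2 hr, then doxycycline hyclate at 1 uM final, and incubated 16 hr at 37 C. Viability was measured as ATP content by CellTiter-Glo luminescence.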
# Potency is read from the fitted curve at half-maximal effect.
row,Compound,Potency
1,CC(C)(C)CC(C)(C)c1ccc(O)cc1,27.3 µM (active)
2,CNC(=O)Oc1cccc(N=CN(C)C)c1,inactive
3,c1ccc2sc(SNC3CCCCC3)nc2c1,inactive
4,O=C(N[C@H]1CN2CCC1CC2)c1ccc2c(c1)OCCO2,inactive
5,C=CCOC(=O)C(C)(C)OC(=O)c1cc(-n2c(=O)cc(C(F)(F)F)n(C)c2=O)ccc1Cl,inactive
6,C=CCc1ccc(OC(=O)Cc2ccccc2)c(OC)c1,inactive
7,O=[N+]([O-])O[C@H]1CO[C@H]2[C@@H]1OC[C@H]2O[N+](=O)[O-],inactive
8,C[C@H]1[C@@H]2Cc3ccc(O)cc3[C@@]1(C)CCN2C,inactive
9,Cc1cnc(C2=NC(C)(C(C)C)C(=O)N2)c(C(=O)O)c1 (stereo unspecified),inactive
10,Cc1ncc(C[n+]2csc(CCO)c2C)c(N)n1,inactive
11,COc1cc(CC(C)N)c(OC)cc1Br (stereo unspecified),inactive
12,C[Si](Cn1cncn1)(c1ccc(F)cc1)c1ccc(F)cc1,inactive
13,Cc1nc2ccccc2c(=O)n1-c1ccccc1Cl,inactive
14,CN(C)C(=O)Nc1cccc(OC(=O)NC(C)(C)C)c1,inactive
15,CN(C)c1ccc(N=O)cc1,15.4 µM (active) and 12.2 µM (active)
16,NP(N)(=O)NC(=O)c1ccc(F)cc1,inactive
17,OC[P+](CO)(CO)CO,inactive
18,COC1=CC(=O)O[C@@H](/C=C/c2ccc3c(c2)OCO3)C1,inactive
19,CCN(C(C)=O)c1cccc(-c2ccnc3c(C#N)cnn23)c1,inactive
20,CCOC(=O)c1cn2nc(OP(=S)(OCC)OCC)cc2nc1C,inactive
21,O=C(O)CCCOc1ccc(Cl)cc1Cl,inactive
